A selection: hits, their analogues and other compounds. The true share with any hit is near 0.97%.
Mtb UGM inh: inhibitors of M. tuberculosis UDP-galactopyranose mutase; purified UGM, fluorescence polarization probe displacement; inhibition, % at 10 µM; hit rate 0.06% among 320,000; in the data active = inhibition above about 10%, passing the limit was not always enough; inconclusive = no clear call, values can overlap the other calls
Target sequence (P9WIQ1 whole entry, looked up): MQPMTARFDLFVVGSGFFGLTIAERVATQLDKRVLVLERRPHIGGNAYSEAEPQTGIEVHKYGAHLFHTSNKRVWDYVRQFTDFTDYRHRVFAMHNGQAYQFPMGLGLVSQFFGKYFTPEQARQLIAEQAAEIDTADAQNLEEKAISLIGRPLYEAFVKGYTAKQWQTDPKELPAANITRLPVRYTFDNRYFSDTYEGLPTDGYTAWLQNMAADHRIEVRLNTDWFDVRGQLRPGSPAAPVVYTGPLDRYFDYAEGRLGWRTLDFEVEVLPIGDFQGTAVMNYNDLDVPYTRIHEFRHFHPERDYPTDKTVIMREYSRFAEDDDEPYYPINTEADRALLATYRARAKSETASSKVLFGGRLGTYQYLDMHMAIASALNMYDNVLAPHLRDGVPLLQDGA
MazEF act: activators of E. coli MazEF toxin-antitoxin RNase | FAM/BHQ RNA-DNA oligo cleavage fluorescence, 5 h | hit rate 0.32% among 350,000 | activation, % at 20 µM | P0AE70 | AID 504720; in the data active = activation above about 50%
RecA splice inh: Mtb RecA intein splicing inhibition | inhibition, % (test concentration not listed) | hit rate 0.75% among 290,000 | P9WHJ3 | cell-free RecA intein splicing, fluorescence | AID 2221; in the data active = inhibition above about 30%; inconclusive = no clear call, values can overlap the other calls;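 note: 0% = vehicle wells and 100% = reference inhibitor control wells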
Mtb betalactam: beta-lactam sensitization of Mtb H37Rv; M. tuberculosis H37Rv growth with meropenem, percent inhibition; inhibition, % at 25 µM; hit rate 0.27% among 330,000; AID 434955; call rule not given here;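 note: growth measured after seven days incubation then overnight dye step; 0% = bacteria only wells and 100% = bacteria with antibiotic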
Rv3671c protease: inhibits the M. tuberculosis serine protease Rv3671c. AID 2606. inhibition, % at 5.96 µM. P9WHR9. hit rate 0.048% among 320,000; in the data active = inhibition above about 38%;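 note: extracellular domain of Rv3671c used as enzyme; 0% = enzyme with DMSO and 100% = no enzyme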
TcdB inh: blocks C. difficile toxin B glycohydrolase activity; inhibition, % at 9.99 µM; AID 652162; hit rate 0.24% among 350,000; TcdB glycohydrolase enzymatic assay, plate reader; P18177; in the data active = inhibition above about 10%
* hit, by the source's call; ? = inconclusive; . = no result shown; + = active, no number; ! = not active in a repeat.

SMILES | Mtb UGM inh | MazEF act | RecA splice inh | Mtb betalactam | Rv3671c protease | TcdB inh
C[C@@H]1CN([C@H](C)CO)C(=O)c2cccc(NC(=O)NC3CCCCC3)c2O[C@H]1CN(C)S(=O)(=O)c1ccccc1 | . | . | . | . | . | 1
CCOC(=O)c1nn(-c2ccc(C)cc2)c(=O)c2c(N)scc12 | 3 | 5 | 35* | -1 | -21 | .
Cc1cccc(N=C2NC(=O)/C(=C\c3cccs3)S2)c1 | -1 | -16 | 4 | 76 | -23 | -1
O=C(COc1cccc(C(F)(F)F)c1)N1CCN(c2ccc(O)cc2)CC1 | 6 | -8 | -9 | 1 | 3 | 16*
COc1ccc(CN(C)C(=O)CCl)cc1 | . | 1 | . | . | . | -4
CN1CCN(C(=O)C[C@@H]2C=C[C@H](NS(=O)(=O)c3cccc(F)c3)[C@H](CO)O2)CC1 | . | . | . | . | . | -1
COC(=O)c1c(NC(=O)c2nc3ccccc3s2)sc2c1CC(C)(C)NC2(C)C | -1 | 53* | -9 | 69 | 0 | 1
C[C@H]1CN([C@@H](C)CO)S(=O)(=O)c2ccc(-c3cccc(C#N)c3)cc2O[C@H]1CN(C)C(=O)C1CC1 | . | . | . | . | . | 2
Cc1ccc(Oc2c(CO)c(-c3ccccc3)nn2C)cc1 | 4 | -5 | 4 | -2 | 6 | 12*
CN(C)CC#Cc1ccc([C@H]2[C@@H](CO)N3C(=O)CN(C(=O)c4cccc(F)c4)C[C@H]23)cc1 | . | . | . | . | . | 0
Nc1c(Cl)ncnc1NCCc1ccc(O)cc1 | 3 | 13 | 1 | -7 | 2 | 11*
O=C(C[C@H]1CC[C@H]2[C@@H](COC[C@@H](O)CN2Cc2cccc(F)c2)O1)NCCc1ccncc1 | . | . | . | . | . | -1
O=C(C[C@H]1C[C@@H]2c3cc(NC(=O)C4CCC4)ccc3O[C@@H]2[C@H](CO)O1)NCc1cccnc1 | . | . | . | . | . | -4
CN1/C(=C/c2cccc[n+]2CCO)Sc2ccccc21 | -4 | -32 | 1 | -9 | -5 | 1
COc1cc(Cn2c(-c3ccc(O)c(OC)c3)nc3ccccc32)ccc1O | 4 | 0 | 2 | -3 | -7 | 15*
CN1CCN(C(CNC(=O)c2ccc(Br)o2)c2ccc(F)cc2)CC1 (configuration not stated) | 0 | 9 | 1 | -2 | -1 | 12*
Cc1ccc(S(=O)(=O)NCCC(=O)NCc2ccccn2)cc1 | 2 | 4 | 0 | -10 | -8 | 1
COc1ccccc1Oc1nc(C)c(C(C)=O)cc1C#N | 0 | 3 | 1 | 1 | -1 | 1
Cc1cc2cc(C#N)c(SCC(=O)Nc3nonc3C)nc2cc1C | 4 | 63* | 0 | 6 | 2 | 1
CC(C)OC(=O)c1cccc(C(=O)O)n1 | -1 | 2 | 1 | 18 | -7 | 12*
COc1ccc(S(=O)(=O)N(C)C[C@@H]2OCCCC[C@H](C)Oc3ccc(NC(=O)Cc4ccccc4)cc3C(=O)N([C@@H](C)CO)C[C@H]2C)cc1 | . | . | . | . | . | 0
C[C@H](CO)N1C[C@H](C)[C@@H](CN(C)C(=O)Nc2ccc(C(F)(F)F)cc2)Oc2c(NS(=O)(=O)c3ccccc3)cccc2C1=O | -1 | 7 | . | 9 | -5 | 10*!
COc1ccc(N2C(=O)c3cccc4c(N(C)CCO)ccc(c34)C2=O)cc1 | 21* | 155* | -11 | 7 | . | 1
Cc1noc(C)c1NC(=O)N(C)C[C@@H]1Oc2ccc(NC(=O)NC(C)C)cc2C(=O)N([C@H](C)CO)C[C@@H]1C | . | . | . | . | . | 0
OC[C@H]1CC[C@@H]2O[C@H](CCc3ccc(-c4ccccc4)cc3)[C@@H](n3cc(C4CC4)nn3)C[C@@H]2O1 | . | . | . | . | . | -1
SMILES | Mtb UGM inh | MazEF act | RecA splice inh | Mtb betalactam | Rv3671c protease | TcdB inh
O=C(O)C[C@H]1C[C@H]2c3cc(NC(=O)CC4CC4)ccc3O[C@H]2[C@H](CO)O1 | . | . | . | . | . | 0
COCC(=O)N(C[C@@H]1N[C@@H](CO)[C@@H]1c1ccc(-c2cccnc2)cc1)C(C)C | . | . | . | . | . | -1
CC(=O)Nc1ccccc1O | 2 | 7 | -3 | 2 | -4 | 20*
O=C1NC(=O)/C(=C/c2cc3c(cc2Br)OCO3)S1 | 3 | 4 | -1 | -5 | -6 | 2
Oc1[nH]c2ccccc2c1N=Nc1ccccc1 | 3 | 158* | -3 | -7 | 4 | -1
COc1ccc(NS(=O)CCCc2ccccc2)cc1 (configuration not stated) | . | . | . | . | . | 11*
COCC#Cc1ccc2c(c1)O[C@H](CN(C)C(=O)C1CCCCC1)[C@@H](C)CN([C@H](C)CO)S2(=O)=O | . | . | . | . | . | 1
COCCN(C[C@@H]1[C@@H](c2ccccc2)[C@H](CO)N1C(=O)C1CC1)C(C)=O | . | . | . | . | . | -1

Source: PubChem
